# This is a sample that favours compounds with a hit; in the whole collection about 9.4% have one here.
# HTT ATP protect = Huntington cell model cytoprotection by ATP luminescence. 0.14% of 230,000 active. PC12 HTT-Q103 induced, cytoprotection, ATP luminescence, 40 h. Potency, µM (highest dose often 56.4 µM), inactives show cytoprotection (ATP increase), most hits filed as activators; further: potency means the concentration at half of the fitted maximal effect; % of control where 0% means no effect; nearly all actives have a fitted effect of over 45% in size
#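 Stable PC12 Q103-GFP cells in serum-supplemented, phenol red-free DMEM; induction by tebufenozide at 100 nM final; compound dose series; cell viability quantified luminescently from ATP.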
# IMPase inh = IMPase inhibition in cells; inhibition (IP1 accumulation), % at 46.1 µM; CHO-M1 cells, IP1 accumulation, HTRF TR-FRET ratio; 120,000 tested, under 10 active; P97697; AID 901; active means well fitted curve in the direction sought with a large enough effect in the signal ratio, not every such curve was filed as active; inconclusive means small, poorly fitted or top-dose-only effect, or a change in a side signal; inactive means no such curve, though single readings can be large or run the other way; the % refers to the signal ratio;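 further: cells stimulated with carbachol in lithium chloride buffer; plate controls were DMSO basal wells for no effect and reference inhibitor wells for full effect; higher means more IMPase inhibition seen as more IP1 and lower FRET ratio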
#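 In this qHTS, compounds (final up to 46 uM) act on CHO-M1 cells that are then activated through the M1 receptor with carbachol, in pH 7.4 buffer containing 50 mM LiCl, for 30 min. IP1 accumulation is quantified by the IP-One immunoassay.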
# ALDH1A1 block = ALDH1A1 (human) enzyme inhibition | 7.3% of 220,000 active | AID 1030 | Potency, µM (highest dose often 75.3 µM), inactives show at the highest dose activity, negative = inhibition, hits mostly inhibitors | Purified ALDH1A1, NADH fluorescence, propionaldehyde substrate | P00352; active means well fitted inhibition curve with a large enough effect, not every such curve was filed as active; inconclusive means small, poorly fitted or top-dose-only effect, or another doubt; inactive means no such curve, though single readings can be large or run the other way;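 further: potency means the concentration at half of the fitted maximal effect; plate controls were no enzyme wells and a reference inhibitor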
# Target sequence (P00352 whole entry, looked up): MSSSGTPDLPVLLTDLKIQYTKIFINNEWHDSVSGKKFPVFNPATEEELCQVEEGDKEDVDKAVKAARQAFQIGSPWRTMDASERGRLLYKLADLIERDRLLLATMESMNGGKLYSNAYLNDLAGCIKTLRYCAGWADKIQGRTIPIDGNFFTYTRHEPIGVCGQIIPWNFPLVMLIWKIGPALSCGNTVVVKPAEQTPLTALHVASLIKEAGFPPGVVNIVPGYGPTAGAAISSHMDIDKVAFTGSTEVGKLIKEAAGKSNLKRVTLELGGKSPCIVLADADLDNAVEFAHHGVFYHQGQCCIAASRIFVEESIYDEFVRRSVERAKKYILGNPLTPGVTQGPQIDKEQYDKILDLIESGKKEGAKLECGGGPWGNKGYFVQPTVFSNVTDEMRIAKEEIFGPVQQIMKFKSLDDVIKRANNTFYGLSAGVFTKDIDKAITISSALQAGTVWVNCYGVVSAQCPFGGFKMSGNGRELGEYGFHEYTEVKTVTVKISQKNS
# IMPase Li cell = IMPase inhibition in cells with lithium potentiation; AID 1457; 0.35% of 210,000 active; CHO-M1 cells, IP1 TR-FRET (IP-One), carbachol + lithium; Potency, µM (top dose mostly 59.4 µM), inactives show at the highest dose activity, negative = IMPase inhibition, actives largely listed as inhibitors;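 further: IP1 builds up when IMPase is blocked and the TR-FRET signal falls; potency means the concentration at half of the fitted maximal effect; plate controls were basal vehicle for no effect and high inhibitor control for full effect; nearly all actives have a fitted effect of over 50% in size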
#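 Readout is a homogeneous TR-FRET IP1 immunoassay (Ex 320, Em 665 and 620), where raised cytosolic IP1 lowers signal. Cells were CHO-M1 treated 30 min at 37C with test compounds plus a little lithium; AC50 values came from Hill-equation fitting.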
# HttQ103 aggreg = reduces HttQ103-GFP aggregates in PC12 cells | PC12 HttQ103-GFP aggregates, Acumen cytometry, 40 h | Potency, µM (highest dose often 46.1 µM), for inactives: at the top dose activity change, negative = inhibition, hits mostly inhibitors | 1.1% of 220,000 active; further: potency means the concentration at half of the fitted maximal effect; on the % scale 0 is the no-effect control and ±100 the full control effect; nearly all actives have a fitted effect of over 60% in size
#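 Read-out: GFP aggregate count by laser scanning cytometer (488 nm excitation, 500-530 nm emission, 1–25 µm objects >6 SD above background). Cells: PC12, inducible HTTex1-Q103-GFP, 100 nM tebufenozide; compounds titrated.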
# HPGD inh = blocks human HPGD enzyme activity; Potency, µM, without a hit: top-dose activity change, negative = inhibition, most hits filed as inhibitors; 4.3% of 150,000 active; purified HPGD, NADH fluorescence kinetic, PGE2 substrate; active means well fitted inhibition curve with a large enough effect, not every such curve was filed as active; inconclusive means small, poorly fitted or top-dose-only effect, or another doubt; inactive means no such curve, though single readings can be large or run the other way; further: potency means the concentration at half of the fitted maximal effect; on the % scale 0 is the no-effect control and ±100 the full control effect
#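 20 nM HPGD preincubated 15 min at room temperature with compound in 50 mM Tris-HCl pH 8, 0.01% Tween 20. Started with 1 mM NAD+ and 30 uM prostaglandin E2; NADH fluorescence (360/450 nm) read 5 times over 30-s intervals, last minus first.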
# * hit, by the source's call; ? = inconclusive; · = no result given; [ ] = remark or other dose. Unless noted, the call rests on the fitted dose curve; in most records, active means well fitted curve in the direction sought with a large enough effect; inconclusive means small, poorly fitted or top-dose-only effect, or another doubt; inactive means no such curve, though single readings can be large; an effect the other way counts as inactive or inconclusive.
SMILES,HTT ATP protect,IMPase inh,ALDH1A1 block,IMPase Li cell,HttQ103 aggreg,HPGD inh
O=C(CSc1n[nH]c(-c2cccnc2)n1)Nc1ccccc1,4%[10 µM],5[0.0738 µM],1%,-5%,-13%,10µM*
O=c1ccc2c(o1)/C(=C/C=C(Cl)Cl)CCC2,-3%[10 µM],2,7.1µM*,-1%[38.3 µM],-8%,-22%
CCOc1ccc(Br)cc1C(=O)Nc1ccc(C(=O)NCC(C)C)cc1,·,·,-2%,10µM*,26%,2µM*
Cc1ccc(N=Cc2ccc(N(C)C)cc2)cc1C,-32%,·,0.56µM*,-5%,-6%,·
O=C(Nc1ccccc1Cl)c1cc(S(=O)(=O)N2CCCC(C(=O)O)C2)ccc1F (stereo not drawn),-13%,9,22µM*,-28%[38.3 µM],?,-23%
Cc1ccn2cc(CNC(=O)c3ccc(Br)o3)nc2c1,-7%,0,1%,10%[38.3 µM],14%,16µM*
C=CSc1sc(Cl)c(N(CC)CC)c1[N+](=O)[O-],·,·,16µM*,2%,·,·
CCOC(=O)/C(=N\NC(=O)c1ccccc1)c1ccccc1,-13%[10 µM],-6,-2%,13%[38.3 µM],-5%,-6%
CCc1ccccc1Nc1nc(N)nc(CSCC(=O)Nc2ccc(C)c(C)c2)n1,18%[10 µM],·,-8%,-1%,16%,0%
CC1(C)CCC(=O)N[C@H]1CC(=O)C[C@H]1NC(=O)CCC1(C)C,-2%[10 µM],·,4%[13.5 µM],6%,·,2%
CC12CCC(C[N+](C)(CCC[N+](C)(C)C)C1)C2(C)C (stereo not drawn),-1%,·,·,·,15%,·
CCc1nnc(NC(=O)CSc2nnnn2-c2cccc(C(=O)OC)c2)s1,-18%[10 µM],-7,?,13%[38.3 µM],-3%,14µM*
S=C(Nc1ccc(Cl)cc1)Nc1ccc2cn[nH]c2c1,-39%,·,25µM*,2%,-12%,·
O=C(O)c1ccccc1/C=N/Nc1ccc(S(=O)(=O)N2CCCC2)cc1[N+](=O)[O-],6%[10 µM],·,13µM*,·,5%[9.22 µM],·
O=C(O)C1CSC(c2coc3ccccc3c2=O)N1 (stereo not drawn),9%[10 µM],·,?,-8%,-9%,-19%
COc1ccc(-c2nnc3n2-c2ccccc2SC3)cc1OC,10%,-7,16µM*,13%[38.3 µM],18%,35µM*
CN1CCN(C(=O)c2ccc(COc3ccc(C(C)(C)C)cc3)o2)CC1,-34%,18,2%,12%[38.3 µM],-15%,-9%
Nc1nc(Cl)cc(NCCO)n1,-4%[10 µM],·,-1%[13.5 µM],-7%,·,-7%
Cc1ccc(N2C(=O)C3C4C=CC(CNC(=S)N5CCN(c6ccccn6)CC5)(O4)C3C2=O)cc1 (stereo not drawn),-16%,·,?,-1%,?,·
COC(=O)CC1c2ccccc2C(Cc2ccc3c(c2)OCO3)=C(C)N1C(=O)OC (stereo not drawn),-81%,·,4%,7%,·,-7%
CSc1ccc(-c2nc3c(C)cccn3c2Nc2ccc3c(c2)OCCO3)cc1,·,5,·,·,·,·
CCOC(=O)c1sc2nccc(N(C)C)c2c1N=CN(C)C,-13%,0,-12%,18%[38.3 µM],?,6%
CCc1cc(C(=O)N2CCCC(CNS(=O)(=O)c3cccs3)C2)n(C)n1 (stereo not drawn),-7%[10 µM],·,5µM*,2%,-12%[9.22 µM],·
CSCCC(N)C(=O)NC(CC(C)C)C(=O)NC(Cc1ccccc1)C(=O)O (stereo not drawn),·,·,-7%,-2%,·,-10%
CC(=O)OC1CC(OC(C)=O)[C@]2(C)C(CC(OC(C)=O)[C@@]3(C)C4=CC(=O)OC(c5ccoc5)[C@]4(C)CCC32)C1(C)C (stereo partly drawn),?,·,-6%,5%,·,18%
SMILES,HTT ATP protect,IMPase inh,ALDH1A1 block,IMPase Li cell,HttQ103 aggreg,HPGD inh
Cc1ccc(-c2nnc3c4ccccc4c(C)nn23)cc1NC(=O)c1ccccc1,·,-4,·,·,·,·
CCOC(=O)c1ccc(NC(=S)NCCC2=CCCCC2)cc1,-2%[10 µM],5,?,17%,-5%,14µM*
CCCCC/C(C=O)=C/c1ccccc1,-9%,·,·,·,-7%,·
CC(C(=O)OCC(=O)Nc1cccc(S(=O)(=O)N2CCOCC2)c1)N1C(=O)c2ccccc2C1=O (stereo not drawn),14%,·,25µM*,-10%,-5%,·
C[C@H]1C2=C3C(C[C@H]4C(=O)N(c5ccccc5)C(=O)[C@H]4[C@H]3[C@@]3(Cc4ccccc4)C(=NCCc4c[nH]c5ccccc45)OC(=O)N3C2=O)[C@H]2C(=O)N(c3ccccc3)C(=O)[C@H]21 (stereo partly drawn),16%,·,1%,-2%,·,-15%
CCCCCCCCCCCCCCCC(=O)N[C@@H](COP(=O)(O)O)C(=O)O,?,·,3%,35%,·,?
Nc1nnc(SCC(=O)c2ccc([N+](=O)[O-])cc2)s1,-30%,·,2.8µM*,-3%,16%,·
CCc1nnc(NS(=O)(=O)c2ccc(N/C=C/C(=O)c3ccc(C)cc3)cc2)s1,32%[10 µM],·,?,8%,16%,18µM*
OCC(CO)(CBr)CBr,7%,·,?,13%,·,-9%
COc1ccccc1-c1cc(NCc2ccccc2)ncn1,-31%,·,?,-1%,·,·
Cc1ccc(-c2csc3nc(CN(C)Cc4ccccc4)[nH]c(=O)c23)cc1,-104%,·,?,-1%,?,·
COc1cccc(-c2ccc3ncnc(NCCNC(C)=O)c3c2)c1,-116%,·,?,-1%,·,·
CC(C)(CSc1ccccn1)NS(=O)(=O)c1ccc(Cl)cc1,-8%[10 µM],·,10µM*,25%,9%,-8%
